Rows were chosen to be rich in hits. Some 1.2% of all compounds tested hit in one or more screens of this group.
GC-A act = GC-A (human) enzyme activation. activation, % at 10 µM. P16066. hit rate 0.14% among 370,000. HEK293 GC-A cells, cGMP TR-FRET, EC30 ANP; 0% at EC30 ANP, 100% saturating ANP. AID 1671463; in the data active = activation above about 40%
MsrA act = bovine methionine sulfoxide reductase A activation; purified bovine MsrA, absorbance read-out; hit rate 0.3% among 360,000; activation, % at 10.6 µM; in the data active = activation above about 7.5%;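 note: 0% = vehicle and 100% = reference activator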
MsrA inhibitor = inhibits bovine methionine sulfoxide reductase A; purified bovine MsrA, absorbance read-out; AID 651718; inhibition, % at 15.5 µM; hit rate 0.75% among 360,000; in the data active = inhibition above about 4.5%;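 note: 0% = vehicle wells with enzyme and 100% = reference inhibitor wells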
NPR2 activator = GC-B (human) receptor activation. P20594. hit rate 0.11% among 370,000. activation, % at 10 µM. AID 1920062. HEK293-GC-B cells, CNP EC30, cGMP TR-FRET; 0% at EC30 CNP, 100% saturating CNP;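 active = activation at 10 µM reaching about 35% in either raw or pattern-adjusted values, limit read from the data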
Target sequence (P20594 whole entry, looked up): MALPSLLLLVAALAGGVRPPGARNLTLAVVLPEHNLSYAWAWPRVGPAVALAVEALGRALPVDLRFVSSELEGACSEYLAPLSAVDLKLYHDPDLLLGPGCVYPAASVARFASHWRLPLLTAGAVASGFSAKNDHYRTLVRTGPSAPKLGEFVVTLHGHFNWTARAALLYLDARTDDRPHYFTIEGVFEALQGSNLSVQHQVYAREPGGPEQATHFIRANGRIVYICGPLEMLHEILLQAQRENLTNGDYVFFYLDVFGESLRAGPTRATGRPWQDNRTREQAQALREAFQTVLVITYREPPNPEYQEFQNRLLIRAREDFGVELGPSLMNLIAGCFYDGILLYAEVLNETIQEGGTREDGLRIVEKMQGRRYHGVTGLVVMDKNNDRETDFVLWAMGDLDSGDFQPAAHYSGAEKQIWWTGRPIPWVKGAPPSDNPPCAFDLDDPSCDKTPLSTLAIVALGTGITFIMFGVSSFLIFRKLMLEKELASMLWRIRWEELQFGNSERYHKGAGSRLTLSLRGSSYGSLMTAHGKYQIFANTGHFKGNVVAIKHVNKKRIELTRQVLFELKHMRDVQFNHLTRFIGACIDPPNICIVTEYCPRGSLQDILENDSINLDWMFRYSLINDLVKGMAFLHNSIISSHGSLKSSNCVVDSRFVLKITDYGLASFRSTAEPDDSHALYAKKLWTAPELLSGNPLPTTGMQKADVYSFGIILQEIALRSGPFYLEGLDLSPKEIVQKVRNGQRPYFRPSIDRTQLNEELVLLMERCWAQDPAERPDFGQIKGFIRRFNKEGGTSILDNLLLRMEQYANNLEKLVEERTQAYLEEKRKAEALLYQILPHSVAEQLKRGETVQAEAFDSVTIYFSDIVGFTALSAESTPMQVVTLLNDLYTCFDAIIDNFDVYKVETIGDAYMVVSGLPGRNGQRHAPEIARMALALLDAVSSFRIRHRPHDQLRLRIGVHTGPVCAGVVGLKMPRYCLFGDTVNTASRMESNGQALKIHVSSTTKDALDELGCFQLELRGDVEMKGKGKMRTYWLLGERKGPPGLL
MsrA act confirm = bovine methionine sulfoxide reductase A activation confirmed; purified bovine MsrA, absorbance read-out; shares compounds with MsrA act; hit rate 12% among 1,000; AID 602270; activation, % at 10.6 µM; in the data active = activation above about 4%;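 note: enzyme coupled to thioredoxin and thioredoxin reductase with NADPH; 0% = vehicle wells and 100% = reference activator wells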
Starred values were filed as active, the others as inactive; . = no result shown.

SMILES | GC-A act | MsrA act | MsrA inhibitor | NPR2 activator | others
COc1ccc(OC(=O)N(C)C[C@H]2OCc3cnnn3CCCC(=O)N([C@@H](C)CO)C[C@@H]2C)cc1 | 2 | . | 0 | -2
N#CCC[C@@H]1CC[C@]2(CCCN(Cc3ccccn3)C2)O1 | -1 | . | . | 0
COc1ccc(-[n+]2c(-c3ccccc3)cc(-c3ccc(C)cc3)cc2-c2ccccc2)cc1 | -19 | -2 | 3 | -5
Cc1c(C(=O)Nc2ccccc2)c2cc(O)ccc2n1Cc1ccccc1 | 61* | 0 | -1 | -3
COc1ccc(C(c2nnnn2-c2ccc3c(c2)OCCO3)N2CCC3(CC2)C(=O)NCN3c2ccccc2)cc1 (stereo not given) | 3 | -1 | 1 | 0
O=C1C(=O)c2ccccc2-c2ccccc21 | 5 | 49* | 0 | -3
C[n+]1c2ccccc2nc2ccc(NCCO)cc21 | -55 | 59* | 0 | -68 | MsrA act confirm=51*
CC(=O)c1c(C)n(Cc2ccccc2Cl)c2ccc(O)cc12 | 83* | 0 | 0 | 10
COC(=O)C1CC(OC(C)=O)C(=O)[C@H]2C1(C)CC[C@H]1C(=O)OC(c3ccoc3)CC12C (stereo not given in full) | 1 | . | -1 | -1
c1ccc2[nH]c(CCNC3CCCCC3)nc2c1 | 0 | 7.8* | 0 | 2 | MsrA act confirm=-1
COc1cc(/C=C/c2nc3ccccc3c(=O)n2-c2ccc(O)cc2)ccc1O | 13 | -2 | 3 | 35*
CC(NC(=O)OCc1ccccc1)P(=O)(Oc1ccccc1)Oc1ccccc1 (stereo not given) | -3 | . | . | -6
CCN(CC)C(=O)Cn1cc(/C=C2\C(=O)NC(=O)N(c3ccccc3F)C2=O)c2ccccc21 | 44* | -6 | -1 | 16
Cc1nc2c(=O)n(C)c(=O)nc-2n(C)n1 | 0 | 18* | 0 | 9 | MsrA act confirm=13*
CNc1ccc2nc3ccccc3[n+](C)c2c1 | -60 | 92* | -1 | -64 | MsrA act confirm=74*
CC(C)c1cccc(C(C)C)c1OCCn1ccnc1 | 1 | 14* | 0 | 1 | MsrA act confirm=-2
CC(=O)c1c(C)n(CC2CCCO2)c2ccc(O)cc12 (stereo not given) | 3 | -1 | 1 | 4
COC1CC2C=C(C)C=CC=CC(=O)NC(c3ccccc3)CC=CCCC(O)CC(=O)C2=C1O (stereo not given) | -26 | 3 | -1 | -8
CN1C(=O)C(=Cc2ccc(Sc3ccccc3)o2)C(=O)N(C)C1=S | 6 | -2 | 1 | -2
C=CCN(CC#CCO)Cc1ccc(OC)cc1OC | 2 | . | . | -7
O=C1NC(=O)C(=Cc2ccco2)C(=O)N1 | 12 | -2 | 2 | 5
COC(=O)c1c(N)n(Cc2ccc(OC)cc2)c2nc3ccccc3nc12 | 48* | -2 | 2 | 43*
CN1/C(=C\C=C2C(=O)NC(=O)NC2=O)C(C)(C)c2ccccc21 | -1 | -3 | -1 | 0
c1ccc2c(CCNC3CCCCC3)c[nH]c2c1 | -3 | -3 | 0 | 0
Cc1ccc(-n2c(O)c(/C=N/N3CCCCC3c3cccnc3)c(=O)[nH]c2=S)cc1 (stereo not given) | -4 | -15 | 4.5* | 5
SMILES | GC-A act | MsrA act | MsrA inhibitor | NPR2 activator | others
COC(=O)C1=C(C(=O)OC)SC2(S1)C(C(=O)OC)=C(C(=O)OC)Sc1c2ssc1=O | 43* | 4 | 2 | 65*
CCCCCCCCn1sccc1=O | 49* | 7 | 0 | 14
COc1ccc(-c2nc3ccccc3c(=O)n2-c2ccc(OC)cc2)cc1 | 0 | -1 | -1 | 1
CCN1/C(=C/C=C/C2=[N+](CC)c3ccccc3C2(C)C)C(C)(C)c2ccccc21 | 19 | -3 | -1 | 43*
C=C1C(=O)[C@@]23C[C@H]4[C@@H]5[C@@]6(C)CCC[C@@]57[C@@H]2[C@@H](O)[C@@H]1C[C@H]3[C@H]7N4C6 | 4 | 26* | 0 | 2 | MsrA act confirm=17*
CC(C)C[C@H]1N=C(c2ccccc2)c2ccccc2N(CC(=O)NC(C)(C)C)C1=O | -20 | . | . | -17
CN(Cc1cccc(-c2ccncc2)c1)C(=O)Oc1ccccc1Cc1ccccc1 | . | 2 | . | .
COC(=O)c1c(C)n(Cc2ccco2)c2ccc(O)cc12 | 47* | -1 | 0 | -8
CCn1c(C)cc(/C=C2\C(=O)NC(=O)N(c3ccccc3C)C2=O)c1C | 2 | -7 | 0 | -2
Cc1c(P(=S)(c2ccccc2)c2ccccc2)c2ccccc2n1C | -24 | . | . | -23
CC(C)OC(=O)C1C(c2ccc(I)cc2)CC2CCC1N2C (stereo not given) | -21 | . | -1 | -18
C[C@]12CC[C@@H](O)C[C@@H]1CC[C@@H]1[C@@H]2CC[C@]2(C)C(=O)[C@H](O)C[C@@H]12 | . | 19* | . | . | MsrA act confirm=-1
CC(C)(C)NC(=O)C1CN=C(c2ccccc2)c2cc(Cl)ccc2N1C(=O)C1CCC1 (stereo not given) | -22 | . | . | -21
Cc1ccccc1N1C(=O)NC(=O)/C(=C\c2cnn(-c3ccccc3)c2)C1=O | 45* | -2 | 0 | 10
CC(NC(=O)OCc1ccccc1)[P+](=O)O (stereo not given) | 1 | . | . | 1
CCOC(=O)c1c(N)n(CCCOC(=O)c2ccco2)c2nc3ccccc3nc12 | 0 | 11* | 1 | -2 | MsrA act confirm=1
NC(Cc1ccc(Cl)cc1)c1csc(Nc2ncccn2)n1 (stereo not given) | -5 | -1 | -2 | -8
Cc1ccccc1C(=O)NCCN1CCC2(CC1)C(=O)NCN2c1ccccc1 | -2 | . | 0 | -7
COCCOC(=O)c1c(N)n(Cc2ccc(OC)cc2)c2nc3ccccc3nc12 | 47* | -2 | 2 | 47*
COc1ccc([C@@H]2C[C@H]3[C@@H](CN2)CON3C)cc1 | 5 | . | . | -2
CCn1nc(-c2ccccc2)nc2c(=O)n(C)c(=O)nc1-2 | . | 37* | . | .
O=C1NC(=O)C(=Cc2ccc(Sc3ccccc3)o2)C(=O)N1 | 51* | -1 | 1 | 49*
O=c1c2ccccc2[se]n1-c1ccccc1 | -30 | 20* | 0 | -5
Fc1ccc2nc(-c3ccc(CN4CCC(n5nnc6ccccc65)CC4)cc3)c(-c3ccccc3)nc2c1 | 7 | . | 2 | 1
O=C1NC(=O)C(=Cc2ccc(-c3ccc(F)cc3O)o2)C(=O)N1 | 57* | -10 | 0 | 22
SMILES | GC-A act | MsrA act | MsrA inhibitor | NPR2 activator | others
CCOC(=O)c1c(N)n(Cc2ccc(OC)cc2)c2nc3ccccc3nc12 | 46* | . | 1 | 44*
Clc1cc(Cl)cc(CN2Cc3ccccc3-n3nncc3C2)c1 | -6 | . | . | -5
c1ccc(Cn2ccnc2)cc1 | 3 | -2 | -1 | -4
CN1C(=O)C(=Cc2ccc(Sc3ccccc3)o2)C(=O)N(C)C1=O | 46* | 0 | -2 | 27
COCCCn1c(N)c(C(=O)OCCOC)c2nc3ccccc3nc21 | -1 | -3 | 3 | 1
CC(C)CCP(=O)(O)O | 3 | . | . | 2
COc1ccc(-c2cc(-c3ccccc3)[n+](C)c(-c3ccccc3)c2)cc1 | 7 | -4 | 4.8* | 3

Compound activity from PubChem.
